High-throughput results (PubChem)
Sampled rows, rich in hits. Any-hit rate of the full collection: about 1.6%.
KCNQ2 inh – KCNQ2 (rat) channel inhibition; B-score at 10 µM; 1.1% of 310,000 active; AID 2156; CHO-K1 KCNQ2, FluxOR thallium flux, 20 min; hits give low values; O88943;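 active = fluorescence ratio B-score at most minus 3 library SDs, with starting brightness B-score within 2 library SDs, cut at about -5.5 in these data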
KCNQ2 enhance – potentiators of rat KCNQ2 potassium channel; O88943; CHO-K1 KCNQ2, FluxOR thallium flux fluorescence; hits give high values; B-score at 10 µM; 0.54% of 310,000 active;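 active = fluorescence ratio B-score at least 3 SD of library B-scores, with initial fluorescence B-score within 3 of them, cut at about 5.3 in these data; same plate scores as AID 2156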;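 note: B-score of peak minus minimum over baseline fluorescence ratio after K+ and Tl+ stimulus; positive B-score means potentiation of KCNQ2 with more thallium influx and brighter signal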
* = called active by the depositor.

Results for Cc1ccc(NC(=O)CCn2c(=O)c3cccn3c3ccccc32)cc1C ?
KCNQ2 inh: inactive

What do the screens show for `CCC(C(=O)N1CCN(c2cccc(Cl)c2)CC1)c1ccccc1` (stereo not given)?
KCNQ2 inh: -5.6*; KCNQ2 enhance: -5.6

What do the screens show for `Cc1ccsc1CN(C(=O)c1ccc([N+](=O)[O-])cc1)C1CCS(=O)(=O)C1` (stereo not given)?
KCNQ2 inh: inactive

What do the screens show for `Cc1ccc2nc(-c3ccccn3)cc(C(=O)N3CCN(c4ncccn4)CC3)c2c1`?
KCNQ2 inh: inactive; KCNQ2 enhance: 0.46

What do the screens show for `COc1ccc(C(=O)NCC(=O)OCC(=O)N2N=C(c3ccc(Cl)cc3)CC2c2ccco2)cc1OC` (stereo not given)?
KCNQ2 inh: inactive

How did Cc1nn(Cc2ccc([N+](=O)[O-])cc2)c(=O)n1-c1ccccc1 do in these assays?
KCNQ2 inh: inactive; KCNQ2 enhance: 0.03

What do the screens show for `COc1ccccc1C1CN(c2ccc(F)cc2F)N=C1c1cccs1` (stereo not given)?
KCNQ2 inh: -7.8*; KCNQ2 enhance: -7.8

What do the screens show for `O=C(N1CCOCC1)C1(c2ccc(Cl)cc2)CCCC1`?
KCNQ2 inh: inactive

Results for CCCn1c(SCC(=O)Nc2ccccc2-c2ccccc2)nnc1-c1ccoc1C ?
KCNQ2 inh: -5.8*; KCNQ2 enhance: -5.8

What do the screens show for `Cc1ccccc1OCc1nnc(SCC(=O)O)n1-c1ccccc1`?
KCNQ2 inh: inactive; KCNQ2 enhance: 0.78

How did CCOC(=O)c1sc2nc(CC(=O)OC)nc(NCc3ccco3)c2c1C do in these assays?
KCNQ2 inh: inactive; KCNQ2 enhance: 1.5

How did COc1ccc(CCNC(=O)CSc2cccc3cccnc23)cc1OC do in these assays?
KCNQ2 inh: -6.3*; KCNQ2 enhance: -6.3

How did CC1C(=O)C(C)C(c2ccc(Br)cc2)NC1c1ccc(Br)cc1 (stereo not given) do in these assays?
KCNQ2 inh: -6.3*; KCNQ2 enhance: -6.3

Results for COc1ccc(CN2CCN(Cc3cccc(Oc4ccccc4)c3)CC2)c(OC)c1OC ?
KCNQ2 inh: -7.5*; KCNQ2 enhance: -7.5

What do the screens show for `COc1cccc(OC)c1OCCCOc1cccc2cccnc12`?
KCNQ2 inh: -5.6*; KCNQ2 enhance: -5.6

What do the screens show for `CCOC(=O)C1=NN(C(=O)c2cccc(Br)c2)C(O)(C(C)(C)C)C1` (stereo not given)?
KCNQ2 inh: inactive; KCNQ2 enhance: 22*

What do the screens show for `CCCCOC(=O)Cn1c(=N)n(CCN2CCOCC2)c2ccccc21`?
KCNQ2 inh: inactive

Results for CCCCNC(=S)Nc1ccc(Oc2ccccc2)cc1 ?
KCNQ2 inh: inactive

What do the screens show for `O=C1CC(c2ccc(Br)cc2)NC(c2ccc(Br)cc2)C1c1ccccc1` (stereo not given)?
KCNQ2 inh: -5.7*; KCNQ2 enhance: -5.7

Results for CCN(CC)c1ccc(S(=O)(=O)Nc2cc(Cl)ccc2Cl)cc1NC(=S)NC(=O)C1CCCC1 ?
KCNQ2 inh: -7.1*; KCNQ2 enhance: -7.1

How did O=C(NCC1CCN(Cc2ccccc2F)CC1)Nc1cccc(Br)c1 do in these assays?
KCNQ2 inh: inactive; KCNQ2 enhance: 1.2

Results for O=C(c1ccccc1)N1CCc2ccccc21 ?
KCNQ2 inh: inactive

How did N#CCCN/N=C(/Cc1nc2ccccc2[nH]1)c1ccc(Cl)cc1 do in these assays?
KCNQ2 inh: -10*; KCNQ2 enhance: -10

Results for COCCCN1C(=O)C(=O)/C(=C(/O)c2ccc(S(=O)(=O)N3CCOCC3)cc2)C1c1ccc(C(C)C)cc1 (stereo not given) ?
KCNQ2 inh: inactive

How did CCCCOc1cccc(C2/C(=C(\O)c3ccc4c(c3)OCCO4)C(=O)C(=O)N2CCN2CCOCC2)c1 (stereo not given) do in these assays?
KCNQ2 inh: inactive

Results for CN(CC(=O)Nc1cc(Cl)cc(Cl)c1)Cc1cccs1 ?
KCNQ2 inh: -5.6*; KCNQ2 enhance: -5.6

Results for Cc1cccc(NC(=O)CCCn2cc([N+](=O)[O-])cn2)n1 ?
KCNQ2 inh: inactive; KCNQ2 enhance: 0.05

What do the screens show for `Cc1cccc(NC(=O)CCC2CCN(C(=O)C3CC=CCC3)CC2)c1` (stereo not given)?
KCNQ2 inh: inactive

How did COc1ccc(-c2cc(C(=O)Nc3cc(S(=O)(=O)N4CCOCC4)ccc3N3CCOCC3)c3ccccc3n2)cc1 do in these assays?
KCNQ2 inh: inactive; KCNQ2 enhance: 1.4

How did COc1ccc(CN2CCC(Cc3ccccc3)CC2)cc1OC do in these assays?
KCNQ2 inh: inactive; KCNQ2 enhance: 0.03

How did CN(Cc1ccccn1)C(=O)C1CCC(=O)N(Cc2cccc(C(F)(F)F)c2)C1 (stereo not given) do in these assays?
KCNQ2 inh: inactive

What do the screens show for `COc1ccccc1C(=O)NNC(=S)NC(=O)c1sc2ccccc2c1Cl`?
KCNQ2 inh: inactive; KCNQ2 enhance: 16*

How did O=C1CC2(CCN(C(=O)C(=O)c3c[nH]c4ccccc34)CC2)Oc2ccccc21 do in these assays?
KCNQ2 inh: inactive; KCNQ2 enhance: 0.11
